The whole screen tested about 190,000 compounds, of which about 810 (0.43%) were called active. Cut-off read from the data, not from the text of the source: active = inhibition above about 50%; inactive = the rest. The full list was thinned out, with actives kept by preference.
target: Mannose-6-phosphate isomerase (Homo sapiens) (UniProt P34949); test: MPI enzyme activity inhibition – biochemical, fluorescence intensity, coupled assay, primary screen (AID 1209); conditions: purified PMI enzyme, at 20 µM, active compounds read high;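 note: plate controls were DMSO vehicle for no effect and wells lacking substrate for full effect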
Sequence (P34949 whole entry, looked up): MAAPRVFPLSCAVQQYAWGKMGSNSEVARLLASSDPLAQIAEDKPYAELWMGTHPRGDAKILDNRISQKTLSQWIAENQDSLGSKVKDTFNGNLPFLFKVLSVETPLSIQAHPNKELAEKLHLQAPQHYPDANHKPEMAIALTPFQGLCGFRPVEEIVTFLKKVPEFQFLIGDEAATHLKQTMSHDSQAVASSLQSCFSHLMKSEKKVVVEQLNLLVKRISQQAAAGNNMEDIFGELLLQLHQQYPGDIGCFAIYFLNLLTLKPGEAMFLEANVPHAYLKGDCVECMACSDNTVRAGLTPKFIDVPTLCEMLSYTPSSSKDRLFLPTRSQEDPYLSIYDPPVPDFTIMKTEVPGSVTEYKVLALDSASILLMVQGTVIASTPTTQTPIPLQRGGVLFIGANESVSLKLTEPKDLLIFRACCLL

inhibition, active:
CCN1C(=O)c2cccc3c(N)ccc1c23 64.7%
COc1cc(-c2nnc(SCc3cc(=O)oc4cc(O)c(O)cc34)o2)cc(OC)c1OC 60.1%
Cc1oc2c(c1C(=O)c1ccc(Cl)cc1)C(=O)C(=O)c1ccccc1-2 63.9%
CN=c1scc(-c2ccco2)n1/N=C/c1ccc(O)c(O)c1 53%
Cc1ccc(-c2nnc(-c3ccc(NC(=O)c4ccco4)cc3)o2)cc1 75.9%
Nc1ccccc1N=c1ssnc1Cl 61.4%
CC(C)[C@H]1CN=C2N(CCNC(=O)CCC3CCCCC3)[C@H](Cc3ccc(O)cc3)CN21 65.2%
Cc1ccc(-n2nc3cc(C)c(N)cc3n2)cc1 75.3%
Oc1ccc(/C=N/N(Cc2ccccc2)c2ccccc2)c(O)c1O 76.6%
O=c1cc2[nH]c3ccccc3c(=O)n2nc1-c1ccccc1 63.9%
COC(=O)c1sc(=S)n(-c2cccc(Cl)c2)c1N 75.9%
OC1(c2ccccc2)CCN(Cc2ccccc2)CC1 57.2%
CN(c1ccccc1)S(=O)(=O)c1cccc(C(=O)NCCc2ccc(O)c(O)c2)c1 54.9%
O=C(CSc1nc2ccc(S(=O)(=O)N3CCOCC3)cc2[nH]1)N1CCOCC1 66%
C[C@@H]1O[C@@H](OC[C@H]2O[C@@H](Oc3c(-c4ccc(O)c(O)c4)oc4cc(O)cc(O)c4c3=O)[C@H](O)[C@@H](O)[C@@H]2O)[C@H](O)[C@H](O)[C@H]1O 50.3%
CC1=C/C(=N\OS(=O)(=O)c2ccccc2)C(C(C)C)=CC1=O 78.5%

inhibition, inactive:
CC(C)(C)c1ccccc1OCCCCCn1ccnc1 14%
CCOC(=O)C1=C(C)NC(=O)CC1c1cc2c(cc1Br)OCO2 (configuration not stated) 1.2%
N#Cc1nc(COc2ccccc2)oc1NCCCn1ccnc1 0.3%
c1cc(Nc2cccc3nccnc23)c2nccnc2c1 28.5%
CN(Cc1cccnc1)C(=O)CNC(=O)c1ccc(Cl)cc1Cl -2.4%
O=C(N/N=C/c1ccc(-c2ccccc2[N+](=O)[O-])o1)c1cncc(Br)c1 33.3%
COc1cccc(C(=O)NC(C)C(c2cccs2)N2CCN(C)CC2)c1 (configuration not stated) 4.2%
COc1cccc(CNc2ccc(F)c(Cl)c2)c1OC -0.3%
O=C1c2ccccc2C(=O)N1CCSc1n[nH]c(=S)s1 -5.1%
COC(=O)c1ccc(Sc2ccc(F)cc2)c(N)c1 11.4%
OCCN(CCO)c1ccc(C(c2ccccc2Cl)c2ccc(N(CCO)CCO)cc2Cl)c(Cl)c1 22.1%
O=C(CSc1nc2ccccc2o1)NCC(=O)c1ccccc1 10.6%
Cc1ccc(C(=O)N/N=C\c2ccccc2[N+](=O)[O-])cn1 -13.1%
CC(C)(C)NC(=O)CN(Cc1cccs1)C(=O)CNS(=O)(=O)c1ccccc1 -0.6%
CCOC(=O)CC(=O)Nc1ccc(Br)cc1C(=O)O 7.4%
Cc1nnc(NC(=O)c2ccc3ccccc3n2)s1 -23.8%
CCOC(=O)c1nnc(-c2ccccc2)nc1Oc1ccc(Cl)cc1 2.2%
c1ccc(OCc2nnc3n2N=C(c2ccccc2)CS3)cc1 47.7%
Nc1nonc1-c1noc(N2CCCCC2)n1 6%
CCN(C(=S)Nc1ccc(Oc2ccccc2)cc1)c1ccccc1 3.3%
CCCCOc1ccc(CSc2nnc(C)n2N)cc1[N+](=O)[O-] -8.7%
Cc1ccc(OCCn2c(=S)[nH]c3c(N)ncnc32)cc1 8.7%
Cc1cc2cc(C)c3nnc(SCC(=O)N4CCCc5ccccc54)n3c2cc1C 12.3%
O=C(Cn1cnc2ccccc2c1=O)NCc1ccc2c(c1)OCO2 2%
CCOC(=O)c1c(C)oc2c1c(C(c1cccnc1)N1CCN(C)CC1)c(O)c1ccccc12 (configuration not stated) 35.1%
CC1(C)CNc2cc([N+](=O)[O-])ccc2S1 1.5%
O=C(Nc1ccnc(-c2cccnc2)n1)c1ccc(F)cc1 5%
O=C(CCc1ccccc1)Nc1cc(C(=O)O)cc(C(=O)O)c1 -2%
Cc1ccc(NC(=O)CSc2nnc(-c3ccncc3)n2C)cc1S(=O)(=O)N1CCOCC1 -7.6%
O=C(COc1ccccc1)NCC(=O)Nc1ccc(S(=O)(=O)NCc2ccco2)cc1 9.9%
O=C(NC1CCCCC1)C(c1ccc(O)c(O)c1)N(C(=O)Cn1nnc2ccccc21)c1cccc(O)c1 (configuration not stated) 47.5%
O=C(Cc1csc(NC(=O)c2ccc(F)cc2)n1)NO 0.3%
COC(=O)c1ccc(OC(=O)c2ccco2)cc1 -5%
O=C(Nc1cccc(-c2nnc(-c3ccccc3)o2)c1)c1ccco1 7.4%
COc1ccc(-n2nc(C(=O)NCC(=O)NCc3ccco3)c3ccccc3c2=O)cc1 0.1%
COc1ccc(NC(=S)Nc2cccc(S(=O)(=O)N3CCCCC3)c2)cc1 1.3%
O=C(O)c1csc(Cc2ccccc2)n1 -2.4%
O=C(CCS(=O)(=O)c1ccc(Cl)cc1)OCC(=O)N1CCCCC1 9.3%
CCN(C(=S)Nc1cccnc1)c1ccccc1 4%
OCc1c(Cl)nc2ccccn12 -8.7%
COc1ccc(NC(=O)c2c(F)cccc2F)cc1S(=O)(=O)Nc1ccc(Br)cc1 19.4%
COc1ccc(Br)cc1-c1noc(-c2ccccc2)n1 11.5%
Cc1cc(N2CCOCC2)ccc1/C=C1/SC(=O)NC1=O -13.8%
O=C(NCc1ccccc1)c1cccc(OCC(=O)N2CCN(C(=O)c3ccco3)CC2)c1 2%
COC(=O)Cc1c(C(=O)OC)nnn1-c1ccc(OC(F)(F)F)cc1 -7.2%
Cc1ccccc1Cn1c(=O)sc2ccccc2c1=O 6%
Cc1noc(NS(=O)(=O)c2ccc(NC(=O)C34CC5CC(C3)CC(n3cnc(Br)n3)(C5)C4)cc2)c1C 0.3%
Cc1nnc(SCC(=O)N2CC(=O)Nc3ccccc32)n1C -5.6%
CCOC(=O)c1c(NC(=O)Nc2cccc(Cl)c2)sc(C)c1C -4.2%
O=C(Cc1csc(N2CCOCC2)n1)N/N=C/c1cccc(O)c1 3.3%
CC(NC(=O)c1ccc2c(c1)OCCO2)C(=O)O (configuration not stated) -5.6%
O=C(NCCc1ccccc1)c1ccccc1NC(=O)C1CC=CCC1C(=O)O (configuration not stated) 5.2%
CCOC(=O)C1CCN(CC(O)COCc2cccs2)CC1 (configuration not stated) -1.6%
CCOC(=O)c1ccc(N/C(=N\S(=O)(=O)c2ccccc2C)c2ccccc2)cc1 10.9%
CN=C(c1ccc(C)cc1)n1c(=S)nc(-c2ccc(C)cc2)n(C)c1=S 37.7%
CCN(CC)c1ccc(/C=N/NC(=O)Cc2cccs2)cc1 15.6%
Cc1ccc(CNC(=O)CCCCn2c(=O)[nH]c3ccsc3c2=O)cc1 -4.3%
CC12CCC3(CO)COC(c4ccccc4O1)C2C3 (configuration not stated) 3.4%
O=S(=O)(/C=C/c1ccccc1)N1CCN(Cc2ccccc2)CC1 -1.6%
O=[N+]([O-])c1ccc(Sc2n[nH]c(-c3ccccc3)n2)nc1 16.5%
COc1ccc(CNc2nc(-c3cccnc3)nn2C(=O)C(C)C)cc1 1.5%
O=C(/C=C/c1ccccc1)Oc1ccccc1C(=S)N1CCOCC1 15.6%
CCN1CCN(S(=O)(=O)Cc2ccccc2)CC1 -0.2%
COC(=O)c1c(NC(=S)Nc2cc(OC)c(Cl)cc2OC)sc2c1CCCCC2 25.1%
O=[N+]([O-])c1ccccc1-c1ccc(/C=N/n2cnnc2)o1 20.4%
O=c1c2cc(Br)ccc2nc(-c2ccc([N+](=O)[O-])cc2)n1O -3.6%
NC(=O)CNc1n[nH]c(=S)[nH]c1=O -27.7%
O=C(NCCc1c[nH]c2ccccc12)c1cccc(S(=O)(=O)Nc2ccccc2Cl)c1 20.2%
O=C(CCC1CCCCC1)NCCN1C2=NC[C@H](Cc3ccccc3)N2C[C@H]1Cc1ccc(O)cc1 8%
Cc1ccc(-c2nc(N)sc2-c2ccc(C)cc2)cc1 13.3%
Cc1nc2ccc(NC(=O)c3cc(S(=O)(=O)N4CCOCC4)ccc3C)cc2s1 9.8%
CCCN(C(=O)c1cn(CC)c2nc(C)ccc2c1=O)c1c(N)n(Cc2ccccc2)c(=O)[nH]c1=O 11.3%
CCN=c1scc(C)n1/N=C/c1ccsc1 -6.7%
C=CCN1C(=O)C(C)(C)Nc2ccccc21 6.9%
O=C1c2ccccc2C(=O)c2c1oc(C(F)(F)F)c2C(=O)c1ccccc1 -31.5%
COc1cc(/C=C2\SC(c3ccc(C)cc3)=NC2=O)ccc1O 14.1%
CCOc1ccc(-c2nn[nH]n2)cc1OCC -5.5%
CC(C)C(=O)Nc1ccccc1C(=O)OCC(=O)c1ccc2c(c1)OCCO2 12.7%
O=C(CCN1CCCCC1)c1ccc2c(c1)OCCO2 36.1%
CC(Nc1oc(-c2ccco2)nc1C#N)c1ccccc1 (configuration not stated) 13.7%
O=C(O)c1cc(-c2ccccc2)n[nH]1 -12%
